Compound activity from PubChem.
Sampled rows, rich in hits. Any-hit rate of the full collection: about 1.3%.
TCR activator: Activators of T cell receptors: qHTS campaign; primary human leukocytes, anti-CD3, IL-2 HTRF, 48 h; Potency, µM (doses to about 9.22 µM), inactives show at the top dose activation of IL-2 secretion, usual class: activators; 330,000 tested, under 10 active; AID 504894, 2011; also: % of control where 0% means no effect
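TCR engagement came from a-CD3 beads alone, with compounds added to primary human leukocytes for 48 hr. Secreted IL-2 bridged europium cryptate- and d2-labelled anti-IL-2 antibodies, giving FRET emission at 665nm after 320nm excitation.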
PTHR1 agonist: qHTS for PTHR1 Agonists: Primary Screen; 410,000 tested, 0.075% active; Parathyroid hormone/parathyroid hormone-related peptide receptor (Homo sapiens), Q03431; AID 743266, 2014; Potency, µM (highest dose often 115 µM), without a hit: top-dose activation, usual class: activators; HEK293 GP2 PTHR1 cells, GloSensor cAMP luminescence, 1 h; also: potency is read from the fitted curve at half-maximal effect; nearly all actives have a fitted effect of over 55% in size
Target sequence (Q03431 whole entry, looked up): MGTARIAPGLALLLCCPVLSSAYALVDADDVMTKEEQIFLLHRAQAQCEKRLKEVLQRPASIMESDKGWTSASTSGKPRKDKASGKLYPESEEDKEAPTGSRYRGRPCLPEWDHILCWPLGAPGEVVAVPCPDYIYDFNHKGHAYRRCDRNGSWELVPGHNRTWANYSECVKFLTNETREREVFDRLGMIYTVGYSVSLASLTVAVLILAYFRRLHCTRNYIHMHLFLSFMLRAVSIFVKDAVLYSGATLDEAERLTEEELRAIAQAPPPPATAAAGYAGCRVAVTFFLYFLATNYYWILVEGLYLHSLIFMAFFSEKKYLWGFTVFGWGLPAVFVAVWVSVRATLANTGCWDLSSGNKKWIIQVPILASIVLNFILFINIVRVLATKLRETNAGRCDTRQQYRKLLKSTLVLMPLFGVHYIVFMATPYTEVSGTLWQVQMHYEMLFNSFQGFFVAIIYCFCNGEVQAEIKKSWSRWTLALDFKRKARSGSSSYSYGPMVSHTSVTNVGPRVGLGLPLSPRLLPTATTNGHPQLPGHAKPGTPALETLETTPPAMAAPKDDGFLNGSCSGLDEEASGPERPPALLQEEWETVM
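HEK-293-derived GP2 cells expressing PTHR1 and a GloSensor cAMP reporter, 3,000/well, plated overnight, given luciferin plus IBMX (each 0.5 mM as added) for 1 h at 37 °C, then compound for 1 h at 37 °C. Luminescence was read after 15 min at room temperature.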
BRCA1 expr act: qHTS Assay to Identify Small Molecule Activators of BRCA1 Expression | Potency, µM (highest dose often 46.1 µM), for the others: at the top dose activation, actives largely listed as activators | AID 624202, 2012 | MCF7-BRCA1-FFLuc reporter, luminescence, 48 h; response scale: scaled: vehicle 0%, 10 µM genistein 100% | 380,000 tested, 1.1% active; also: potency is read from the fitted curve at half-maximal effect; nearly all actives have a fitted effect of over 80% in size
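Cells: MCF7-BRCA1-FFLuc, 2000/well. Exposure: 48 h, 37 °C, 5% CO2. Read: luminescence, 15 min post-substrate. Controls: genistein 10 microM (maximal activation), DMSO (neutral).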
Mito fusion act: qHTS Assay for Small Molecule Inhibitors of Mitochondrial Division or Activators of Mitochondrial Fusion; S. cerevisiae fusion-defective mutant growth rescue, CellTiterGlo 48 h; 320,000 tested, 0.23% active; Potency, µM (series often up to 46.1 µM), without a hit: at the highest dose growth rescue (activation), usual class: activators; also: potency is read from the fitted curve at half-maximal effect; % of control where 0% means no effect; nearly all actives have a fitted effect of over 45% in size
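Compounds are tested for their ability to restore growth of mitochondrial fusion-defective yeast strains at non-permissive 37C in YPEG medium over 48 hours. Viability is quantified by luciferase luminescence.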
IL-2 act: qHTS of IL-2 Activators; AID 652025, 2013; 360,000 tested, 0.065% active; IL-2 activation reporter assay, cell-based qHTS; stimulated with anti-CD3/CD4/CD28 beads; in transgenic mouse T cells; activation, % (series mostly up to about 46 µM); in the data active = activation above about 50%; inconclusive = mostly about 30% to 49%; also: 0% is about no effect
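Unstimulated transgenic mouse T cells; 60-min compound exposure; bead-based TCR/CD4/CD28 stimulation; 18 h culture, 37 degrees C; dual fluorescence (EGFP, DsRed) plate cytometry.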
Chronic BCR inh: qHTS Assay to Find Inhibitors of Chronic Active B-Cell Receptor Signaling. ABC-DLBCL IkBa-CBG/CBR reporter, luminescence ratio, 4 h. Potency, µM (top dose mostly 46.1 µM), for inactives: at the top dose activity change, negative = inhibition, most hits filed as inhibitors. 340,000 tested, 0.05% active. AID 493014, 2011; active = well fitted inhibition curve with a large enough effect in the signal ratio, with a control signal flat, not every such curve was filed as active; inconclusive = small, poorly fitted or top-dose-only effect, or effect the other way, or a change in a side signal; the % refers to the signal ratio;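 also: potency is read from the fitted curve at half-maximal effect; plate controls were basal doxycycline-induced cells for no effect and cells given 10 µM MG132 for full effect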
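Concentration-response series (up to 46 uM) were applied to TMD8 dual-reporter cells for 4 h at 37C with doxycycline. Green/red ratio, after filter-overlap correction, defined %Activity; red signal alone was normalised to basal cells and zero luminescence.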
An asterisk follows results filed as active; [ ] = another dose, or the depositor's remark. Unless noted, calls follow the shape of the dose curve; as a rule, active = well fitted curve in the direction sought with a large enough effect; inconclusive = small, poorly fitted or top-dose-only effect, or another doubt; inactive = no such curve, though single readings can be large; an effect the other way counts as inactive or inconclusive.

Screening CN(Cc1nccs1)C(=O)c1ccc2nc(Cc3ccccc3F)oc2c1 returned TCR activator 3%, PTHR1 agonist -29%, BRCA1 expr act 3.2µM*, Mito fusion act -3%, IL-2 act -3 and Chronic BCR inh 5%.
`COc1ccc(NC(=O)Nc2ncccc2C)cc1` gave TCR activator 4%[46.1 µM], PTHR1 agonist inactive, BRCA1 expr act inconclusive, Mito fusion act -3%, IL-2 act 0 and Chronic BCR inh 3%.
Screening COc1ccc(C(=O)/C=C/c2ccccc2)c(O)c1 returned TCR activator -4%, PTHR1 agonist -80%, BRCA1 expr act 15%, Mito fusion act -3%, IL-2 act -1 and Chronic BCR inh -16%.
`O=C(O)CCc1ccc(-c2ccccc2)n1-c1cccc(C(=O)O)c1` gave TCR activator -4%, PTHR1 agonist inactive, BRCA1 expr act 13µM*, Mito fusion act 0%, IL-2 act 0 and Chronic BCR inh inconclusive.
Screening COC(=O)c1ccccc1NC(=O)CN(c1ccc(OC)cc1)S(C)(=O)=O returned TCR activator 0%[46.1 µM], PTHR1 agonist inactive, BRCA1 expr act -78%, Mito fusion act 0%, IL-2 act -2 and Chronic BCR inh inconclusive.
Screening C=CCOc1cccc(C2/C(=C(\O)c3ccc4c(c3)OCCO4)C(=O)C(=O)N2CCN2CCOCC2)c1 (stereo not drawn) returned TCR activator 0%, PTHR1 agonist -4%, BRCA1 expr act 3%, Mito fusion act 2%, IL-2 act -2 and Chronic BCR inh 8%.
Screening Cc1cc(C(=O)NCc2cccs2)no1 returned TCR activator 3%, PTHR1 agonist -27%[57.5 µM], BRCA1 expr act 1%, Mito fusion act 0%, IL-2 act 1 and Chronic BCR inh 2%.
CC(NC(=O)c1cc(COc2c(F)cccc2F)on1)c1cnn(-c2ccccc2)c1 (stereo not drawn) was read as TCR activator 10%, PTHR1 agonist -46%, BRCA1 expr act 7.1µM*, Mito fusion act 5%, IL-2 act -5 and Chronic BCR inh inconclusive.
Screening CCOC(=O)c1oc2cc(C)cc(C)c2c1C returned TCR activator 1%, PTHR1 agonist 0%, BRCA1 expr act -9%, Mito fusion act -1%, IL-2 act 0 and Chronic BCR inh -5%.
For CC(=O)Nc1cccc(OCC(=O)Nc2sccc2C(N)=O)c1 the results were TCR activator 5%, PTHR1 agonist -18%, BRCA1 expr act 4µM*, Mito fusion act -1%, IL-2 act 0 and Chronic BCR inh inconclusive.
`COc1ccc2nc(N)sc2c1` gave TCR activator -4%, PTHR1 agonist inactive, BRCA1 expr act 68%, Mito fusion act 3%, IL-2 act -1 and Chronic BCR inh inconclusive.
`O=c1cc(-c2ccccc2F)[nH]c2cc3c(cc12)OCO3` gave Mito fusion act -12%.
For Cc1nn(-c2ccc(Cl)nn2)c(=O)c2ccccc12 the results were TCR activator -85%, PTHR1 agonist -8%, BRCA1 expr act 11µM*, Mito fusion act -7%, IL-2 act -5 and Chronic BCR inh 0%.
For COc1cc(/C=N/n2c(C)n[nH]c2=S)ccc1OCc1ccc(F)cc1 the results were TCR activator 3%[46.1 µM], PTHR1 agonist inactive, BRCA1 expr act 5.6µM*, Mito fusion act -1%, IL-2 act 0 and Chronic BCR inh inconclusive.
Screening Cc1cccc(C)c1OCC(=O)N[C@@H](Cc1ccccc1)[C@@H](O)C[C@H](Cc1ccccc1)NC(=O)[C@H](C(C)C)N1CCCNC1=O returned BRCA1 expr act 0%.
Oc1cc2cc(-c3csc(-c4ccc(F)cc4)n3)ccc2[nH]1 was read as BRCA1 expr act 25%.
`N#C/C(C(=O)Oc1ccccc1)=C1\C=CC=CN1` gave TCR activator 12%, PTHR1 agonist -18%[57.5 µM], BRCA1 expr act 3.2µM*, Mito fusion act -6%, IL-2 act 0 and Chronic BCR inh -5%.
O=C(c1cccs1)N1CCC(c2ccccc2)C1 (stereo not drawn) was read as TCR activator 2%, PTHR1 agonist -6%, BRCA1 expr act 3.5µM*, Mito fusion act -1%, IL-2 act -3 and Chronic BCR inh inconclusive.
`C(=C1c2ccccc2Oc2ccccc21)c1ccccc1` gave BRCA1 expr act 15%.
For NCC1OC(O[C@H]2[C@H](O)[C@@H](OC3C(O)C(N)CC(N)C3OC3OC(CO)C(O)C(O)C3N)O[C@@H]2CO)C(N)C(O)C1O (stereo partly drawn) the results were Mito fusion act -6%.
`Cc1ccnc(Nc2nc(-c3ccc(O)cc3O)cs2)c1` gave TCR activator 2%, PTHR1 agonist -18%, BRCA1 expr act 7.9µM*, Mito fusion act -6%, IL-2 act 0 and Chronic BCR inh 3%.
`CNc1nc(-c2ccc([N+](=O)[O-])cc2)cs1` gave TCR activator 3%, PTHR1 agonist -25%, BRCA1 expr act 10µM*, Mito fusion act 5%, IL-2 act 0 and Chronic BCR inh 9%.
For COC(=O)c1c(-c2ccc(S(C)(=O)=O)cc2)sc2cc(OC)ccc12 the results were TCR activator 0%, PTHR1 agonist -27%, BRCA1 expr act 6.3µM*, IL-2 act -1 and Chronic BCR inh inconclusive.
`Cc1ccc(C)c(CNC(=O)Nc2ccccc2)c1` gave TCR activator 1%, PTHR1 agonist -3%, BRCA1 expr act 7.1µM*, Mito fusion act 0%, IL-2 act 0 and Chronic BCR inh -8%.
For Cc1cccc(CNC(=O)CN2C(=O)CSc3c2c(C)nn3-c2ccccc2)c1 the results were PTHR1 agonist inactive and BRCA1 expr act 0%.
